Test results taken from PubChem BioAssay (EPA / NIEHS).
Activity calls are given as the source filed them. The calls were made as follows: active = hit-call score of the fitted dose curve at least 0.9, where 1 is the maximum; inactive = score below 0.9.

Experiment: CCTE_Shafer_MEA_acute_cross_correlation_area: CCTE's Neural Acute Assay for Area of Cross Correlation, Shafer Lab (AID 2284024);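 also: curves fitted for loss of cross-correlation area so actives lower synchrony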
Protocol: CCTE_Shafer_MEA_acute assay is conducted using Axion Biosystems 48 well microelectrode array (MEA) plates and Maestro recording system. Each well of the MEA plate contains a grid of 16 microelectrodes embedded in the culture surface. Electrically active cells, such as neurons, can be cultured over the electrodes, and electrical activity in these cells can be recorded extracellularly. The spontaneous firing of neurons is captured from each electrode on a microsecond timescale providing both temporally and spatially precise data. […] The CCTE_Shafer_MEA_acute assay uses primary cultures of rat cortical neurons. As these cultures mature over time, neural networks develop functional activity and form cohesive networks in which electrical activity can be highly coordinated. Baseline 40-minute recordings are made on days post-plating 13 or 15, followed by a secondary 40-minute recording after chemical exposure.CCTE_Shafer_MEA_acute_cross_correlation_area is a component of the CCTE_Shafer_MEA_acute assay. It measures the area under the well-wide pooled inter-electrode cross-correlation of action potential firing (not normalized to auto-correlations) within a window centered around 0 for the phase lag during a recording in a microelectrode array (MEA) using Axion Biosystems Maestro 768 channel amplifier with the AxIS adaptive spike detector. The recordings before and after chemical treatment are used to calculate a percent change in the cross correlation area in each well.Data from the assay component CCTE_Shafer_MEA_acute_cross_correlation_area was analyzed into 1 assay endpoint. This assay endpoint, CCTE_Shafer_MEA_acute_cross_correlation_area, was analyzed in the negative analysis fitting direction relative to DMSO as the negative control and baseline of activity. Using a type of functional reporter, gain or loss-of-signal activity can be used to understand electrical activity.
Spontaneous activity in the cortical cultures was recorded using an Axion Biosystems Maestro 768 channel amplifier and Axion Integrated Studios (AxIS) v1.8 (or later) software. The amplifier recorded from all channels simultaneously (gain = 1200 x; sampling rate = 12.5 kHz/channel): raw signals were filtered with a Butterworth band-pass filter (300-5000 Hz), which filters out slower local field potentials leaving only fast potentials, i.e., "spikes", arising from extracellular currents associated with action potentials (Pine 2006; Wheeler and Nam 2011). On-line spike detection of filtered signals was conducted with the AxIS adaptive spike detector, using a threshold of 8x the root mean squared (rms) noise on each channel. Any electrodes with rms noise levels greater than 5 uV were grounded (e.g., no data were recorded). Once grounded, an electrode was grounded for the duration of the experiment. All recordings were conducted at 37 C. Wells were deemed usable if on the day of the exposure >/= 10 electrodes were active (defined as >/= 5 spikes/min). On DIV 13 or 15, a minimum of three wells from one cortical culture preparation were treated with each compound (0.03-40 uM). Prior to recording baseline activity, each mwMEA plate was placed in the Maestro at 37 C and allowed to sit for 20 min while firing rates stabilized. Baseline activity (40 min) was recorded before the addition of each compound. An additional 40 min of spontaneous activity was recorded in the presence of each compound. Changes in network parameters relative to baseline were assessed following compound treatment.

SMILES | outcome
CC(=O)C(C)=CC1C(C)=CCCC1(C)C (stereo unspecified) | inactive
CCCCCCCCCCO | inactive
Nc1ccccc1N | inactive
CN[C@H]1CC[C@@H](c2ccc(Cl)c(Cl)c2)c2ccc(S(N)(=O)=O)cc21 | inactive
CCOC(=O)C(C)(C)Oc1ccc(Cl)cc1 | inactive
NCC1(Cc2noc(=O)[nH]2)CCCCC1 | inactive
COc1ccc2c(c1)c(CC(=O)O)c(C)n2C(=O)c1ccc(Cl)cc1 | inactive
C[Si]1(C)O[Si](C)(C)O[Si](C)(C)O[Si](C)(C)O1 | inactive
CCCc1cc(=O)[nH]c(=S)[nH]1 | inactive
Cc1ccc(C)c(O)c1C | inactive
CC(=O)Oc1ccccc1C(=O)O | inactive
FC(F)(F)C(F)(F)C(F)(F)C(F)(F)C(F)(F)C(F)(F)CCI | inactive
Cc1ccc2ncccc2c1 | inactive
Cc1ccc(C(C)C)c(O)c1 | inactive
CN1CCCC1=O | inactive
NS(=O)(=O)c1cc2c(cc1Cl)NCNS2(=O)=O | inactive
C=CCc1ccc(O)c(OC)c1 | inactive
Nc1nc(N)c2nc(CNc3ccc(C(=O)N[C@@H](CCC(=O)O)C(=O)O)cc3)cnc2n1 | inactive
Clc1cc(Cl)c(Cl)cc1Cl | inactive
C=CCOC(=O)c1ccccc1C(=O)OCC=C | inactive
CCCCCCCCCCCCCCCCCC(=O)O | inactive
c1cc(-c2ccncc2)ccn1 | inactive
COc1ccc(S(=O)(=O)N2C(=O)[C@@](c3ccccc3OC)(N3C[C@H](O)C[C@H]3C(=O)N(C)C)c3cc(Cl)ccc32)c(OC)c1 | inactive
Nc1ccc2c(c1)C(=O)c1ccccc1C2=O | inactive
O=C(O)CCCCC(=O)O | inactive
CNCc1cc(F)ccc1Oc1ccc(Cl)c(Cl)c1 | inactive
